Measured values published in PubChem BioAssay.
Active and inactive are the calls of the source. Unless noted, no rule for the calls is given here.

Assays:
[1] = HepG2 liver cancer cell viability effects, profiling panel, resazurin fluorescence, 24 h, PK04 Diversity Set (AID 1172); conditions: higher = more signal
[2] = basal S. cerevisiae growth modulation, no modifier, primary screen, OD600, strain BY4716, 24 h, basal condition (AID 1173); conditions: OD600, 24 h, higher = more signal, called active from +8 up or from −8 down
[3] = MM1S myeloma cell viability, profiling panel, resazurin fluorescence, basal, 24 h, PK04 Diversity Set (AID 1174); conditions: higher = more signal, called active from +8 up or from −8 down;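 also: MM1S multiple myeloma cell line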
[4] = molecular target: Dihydroorotate dehydrogenase (quinone), mitochondrial (Plasmodium falciparum (isolate 3D7)) (UniProt Q08210); assay: PfDHODH enzyme inhibitors, primary screen, biochemical, C-terminal His tag, absorbance 600 nm (AID 1175); conditions: DCIP absorbance 600 nm, higher = more signal, called active from +8 up or from −8 down;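 also: recombinant parasite enzyme with a five histidine tag at its C terminus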
Sequence of Dihydroorotate dehydrogenase (quinone), mitochondrial (Plasmodium falciparum (isolate 3D7)) (Q08210 whole entry, looked up): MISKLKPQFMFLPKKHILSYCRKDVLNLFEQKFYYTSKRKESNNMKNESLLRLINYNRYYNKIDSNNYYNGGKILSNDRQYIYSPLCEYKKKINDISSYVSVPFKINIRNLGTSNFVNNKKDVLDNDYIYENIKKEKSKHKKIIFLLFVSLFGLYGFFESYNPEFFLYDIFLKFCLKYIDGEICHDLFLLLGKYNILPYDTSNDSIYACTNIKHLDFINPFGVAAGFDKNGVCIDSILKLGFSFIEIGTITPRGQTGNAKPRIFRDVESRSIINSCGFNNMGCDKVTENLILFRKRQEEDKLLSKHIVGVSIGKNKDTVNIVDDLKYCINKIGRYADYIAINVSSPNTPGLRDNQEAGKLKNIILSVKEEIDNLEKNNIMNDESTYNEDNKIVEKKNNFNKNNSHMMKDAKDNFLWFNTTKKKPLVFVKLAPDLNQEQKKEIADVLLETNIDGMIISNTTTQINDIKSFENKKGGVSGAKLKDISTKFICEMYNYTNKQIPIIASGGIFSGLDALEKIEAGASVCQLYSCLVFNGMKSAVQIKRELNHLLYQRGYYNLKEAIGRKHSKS

[5] = P. aeruginosa biofilm formation inhibitors, primary screen, strain PAO1, LB-PBS medium, absorbance 600 nm (AID 1176); conditions: P. aeruginosa PAO1 growth/biofilm, A600, 12 h; higher = more signal
[6] = S. cerevisiae RM11-1a growth modifiers, primary screen, strain RM11-1a, OD600, basal, 24 h (AID 1177); conditions: OD600, 24 h, higher = more signal, called active from +8 up or from −8 down;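 also: cultures grown under basal conditions with no added stressor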
[7] = E. coli acrAB mutant growth effects, primary screen, E. coli filamentation inducers, strain DRC39, OD650, 24 h (AID 1178); conditions: higher = more signal, called active from +8 up or from −8 down;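 also: growth measured as culture turbidity by optical density at 650 nm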
[8] = E. coli acrAB mutant growth effects, primary screen, E. coli filamentation inducers, strain DRC39, OD650, 48 h (AID 1179);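 also: screen aims at cell division blockers that make cells filament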; conditions: E. coli DRC39 delta-acrAB growth, higher = more signal, called active from +8 up or from −8 down
[9] = RPMI8226 myeloma cell viability, profiling panel, resazurin fluorescence, basal, 24 h, PK04 Diversity Set (AID 1180); conditions: higher = more signal;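 also: RPMI8826 multiple myeloma cell line at 5000 cells per well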
[10] = molecular target: E3 ubiquitin-protein ligase XIAP (Homo sapiens) (UniProt P98170); assay: XIAP binders, primary screen, biophysical, small-molecule microarray, fluorescence 635 nm (AID 1181); conditions: small-molecule microarray binding, higher = more signal;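 also: score merges 667 nm emission and signal to noise over triplicate slides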
Sequence of E3 ubiquitin-protein ligase XIAP (Homo sapiens) (P98170 whole entry, looked up): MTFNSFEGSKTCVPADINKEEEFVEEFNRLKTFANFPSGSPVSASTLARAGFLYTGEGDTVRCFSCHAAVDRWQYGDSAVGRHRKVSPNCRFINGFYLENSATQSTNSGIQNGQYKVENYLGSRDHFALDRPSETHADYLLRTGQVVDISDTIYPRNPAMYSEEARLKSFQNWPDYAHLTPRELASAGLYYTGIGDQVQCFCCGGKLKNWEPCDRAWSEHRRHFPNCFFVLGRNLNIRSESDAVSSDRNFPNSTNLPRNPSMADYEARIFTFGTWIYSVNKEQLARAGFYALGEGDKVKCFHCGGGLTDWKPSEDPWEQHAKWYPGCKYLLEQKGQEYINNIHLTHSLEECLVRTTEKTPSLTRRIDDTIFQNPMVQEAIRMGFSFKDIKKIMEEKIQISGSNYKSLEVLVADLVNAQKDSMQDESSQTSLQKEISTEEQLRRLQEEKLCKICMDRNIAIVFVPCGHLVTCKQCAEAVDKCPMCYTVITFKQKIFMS

[11] = system: XIP peptide (Xip251-270) binding; assay: small-molecule binders of XIP peptide, primary screen, biochemical, small-molecule microarray, fluorescence 635/667 nm, 0.1 µg/mL protein (AID 1182); conditions: fluorescent protein binding, 635 nm, higher = more signal, called active from +8 up or from −8 down
[12] = system: XIP peptide (Xip251-270); assay: small-molecule binders of XIP peptide, primary screen, biochemical, small-molecule microarray, fluorescence 635/667 nm, 0.5 µg/mL protein (AID 1183); conditions: small-molecule microarray binding, fluorescence 635 nm; higher = more signal
[13] = Plasmodium falciparum growth inhibition, primary screen, strain 3D7, DAPI fluorescence, 100 nL (AID 1184);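 also: parasites grown inside human red blood cells in medium with human serum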; conditions: P. falciparum 3D7 growth, 3 d, higher = more signal
[14] = molecular target: Homeobox protein Hox-A13 (Mus musculus) (UniProt Q62424); assay: inhibitors of HoxA13-DNA binding, primary screen, biochemical, fluorescence polarization, labeled oligonucleotide (AID 1185); conditions: 15 min, higher = more signal, called active from +8 up or from −8 down
Sequence of Homeobox protein Hox-A13 (Mus musculus) (Q62424 whole entry, looked up): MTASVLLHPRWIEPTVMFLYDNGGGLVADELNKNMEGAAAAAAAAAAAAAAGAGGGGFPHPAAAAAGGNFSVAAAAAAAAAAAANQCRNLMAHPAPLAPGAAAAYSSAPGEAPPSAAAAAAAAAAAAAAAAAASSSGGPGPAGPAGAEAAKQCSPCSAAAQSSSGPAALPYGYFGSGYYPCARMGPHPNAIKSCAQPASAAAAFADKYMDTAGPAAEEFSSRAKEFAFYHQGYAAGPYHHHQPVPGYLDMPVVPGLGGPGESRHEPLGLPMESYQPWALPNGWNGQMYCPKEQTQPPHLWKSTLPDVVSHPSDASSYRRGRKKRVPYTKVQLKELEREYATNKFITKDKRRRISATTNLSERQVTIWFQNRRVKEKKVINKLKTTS

[15] = inhibitors of hydroxyurea-induced Chk1 phosphorylation, primary screen, imaging, HeLa, phospho-Chk1 antibody, percent positive cells (AID 1186); conditions: hydroxyurea-induced phospho-Chk1 immunofluorescence imaging, higher = more signal
[16] = inhibitors of hydroxyurea-induced Chk1 phosphorylation, primary screen, imaging, HeLa, phospho-Chk1 nuclear intensity (AID 1187); conditions: hydroxyurea-induced phospho-Chk1 immunofluorescence imaging, higher = more signal

Row | Compound | z-score [1] | z-score [2] | z-score [3] | composite z-score [4] | z-score [5] | z-score [6] | z-score [7] | z-score [8] | z-score [9] | composite z-score [10] | composite z-score [11] | composite z-score [12] | z-score [13] | z-score [14] | z-score [15] | z-score [16]
1 | [N-]=[N+]=Nc1ccccc1C[C@@]1(C(=O)N2CCCCC2)N=C(c2ccc(OCCCO)cc2)O[C@@H]1c1ccccc1 | 1.9 | -2.84 (inactive) | -0.351 (inactive) | 0.496 (inactive) | 3.16 (inactive) | 0.076 (inactive) | 1.38 (inactive) | 0.887 (inactive) | -0.0538 | -0.236 | -0.0034 (inactive) | 0.727 | -2.19 | -5.04 (inactive) | -0.878 (inactive) | -0.654 (inactive)
2 | CCCCCCc1nc(-c2ccc(-c3ccc(Cl)c(Cl)c3)o2)c(C)c2c1[Si](C(C)C)(C(C)C)OC2 | -0.865 | -4.18 (inactive) | -2.84 (inactive) | -2.2 (inactive) | 0.668 (inactive) | -0.721 (inactive) | -0.0618 (inactive) | -0.616 (inactive) | -1.42 | -0.113 | -0.376 (inactive) | 0.148 | -2.4 | -2.13 (inactive) | 0.394 (inactive) | 0.251 (inactive)
3 | COc1ccc([C@H]2C[C@H]3C(I)=C[C@@H]2C(=O)[C@]32CO2)cc1 | 0.91 | -9.78 (active) | -0.306 (inactive) | -0.174 (inactive) | 0.167 (inactive) | -1.14 (inactive) | 1.73 (inactive) | 0.344 (inactive) | 0.867 | 0.288 | -0.344 (inactive) | 0.68 | 0.456 | -1.41 (inactive) | 0.125 (inactive) | -0.217 (inactive)
4 | C=CCOC(=O)[C@H]1[C@@H]2C(=O)O[C@@H](c3ccccc3)[C@@H](c3ccccc3)N2[C@@H](c2ccc(OCCOC(=O)[C@H]3C[C@H]4C(=O)N[C@@H](CCCCN(C)C)C(=O)N4[C@H]3c3cccc(OCCO)c3)cc2)[C@]12C(=O)Nc1ccc(I)cc12 | -0.0574 | 0.626 (inactive) | -0.865 (inactive) | 1.71 (inactive) | 0.808 (inactive) | 1.75 (inactive) | -0.548 (inactive) | -1.02 (inactive) | -0.316 | 0.194 | 0.718 (inactive) | 0.634 | -0.355 | 5.48 (inactive) | -0.187 (inactive) | 0.0593 (inactive)
5 | CO[C@H]1O[C@H](CO)[C@@H](OC(=O)Nc2ccccc2)[C@@H]2OC(=O)[C@@H](Cc3ccc4ccccc4c3)C/C=C/C[C@H](Cc3ccc4ccccc4c3)C(=O)O[C@@H]12 | -1.72 | -0.456 (inactive) | -0.588 (inactive) | -2.21 (inactive) | 0.509 (inactive) | -0.474 (inactive) | 1.13 (inactive) | 1.09 (inactive) | -1.15 | 1.54 | 1.97 (inactive) | 0.748 | -0.492 | -3.03 (inactive) | -0.956 (inactive) | -0.96 (inactive)
